Test results from ChEMBL document CHEMBL1961873, “Compounds: GSK PKIS; Assays: Nanosyn kinase panel” (2012).
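Note: values are mean percent inhibition.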

The compounds below were run against Phosphatidylinositol 4,5-bisphosphate 3-kinase catalytic subunit alpha isoform (Homo sapiens) (UniProt P42336). Conditions: at 1 µM.
Chain of Phosphatidylinositol 4,5-bisphosphate 3-kinase catalytic subunit alpha isoform (Homo sapiens) (P42336 whole entry, canonical isoform): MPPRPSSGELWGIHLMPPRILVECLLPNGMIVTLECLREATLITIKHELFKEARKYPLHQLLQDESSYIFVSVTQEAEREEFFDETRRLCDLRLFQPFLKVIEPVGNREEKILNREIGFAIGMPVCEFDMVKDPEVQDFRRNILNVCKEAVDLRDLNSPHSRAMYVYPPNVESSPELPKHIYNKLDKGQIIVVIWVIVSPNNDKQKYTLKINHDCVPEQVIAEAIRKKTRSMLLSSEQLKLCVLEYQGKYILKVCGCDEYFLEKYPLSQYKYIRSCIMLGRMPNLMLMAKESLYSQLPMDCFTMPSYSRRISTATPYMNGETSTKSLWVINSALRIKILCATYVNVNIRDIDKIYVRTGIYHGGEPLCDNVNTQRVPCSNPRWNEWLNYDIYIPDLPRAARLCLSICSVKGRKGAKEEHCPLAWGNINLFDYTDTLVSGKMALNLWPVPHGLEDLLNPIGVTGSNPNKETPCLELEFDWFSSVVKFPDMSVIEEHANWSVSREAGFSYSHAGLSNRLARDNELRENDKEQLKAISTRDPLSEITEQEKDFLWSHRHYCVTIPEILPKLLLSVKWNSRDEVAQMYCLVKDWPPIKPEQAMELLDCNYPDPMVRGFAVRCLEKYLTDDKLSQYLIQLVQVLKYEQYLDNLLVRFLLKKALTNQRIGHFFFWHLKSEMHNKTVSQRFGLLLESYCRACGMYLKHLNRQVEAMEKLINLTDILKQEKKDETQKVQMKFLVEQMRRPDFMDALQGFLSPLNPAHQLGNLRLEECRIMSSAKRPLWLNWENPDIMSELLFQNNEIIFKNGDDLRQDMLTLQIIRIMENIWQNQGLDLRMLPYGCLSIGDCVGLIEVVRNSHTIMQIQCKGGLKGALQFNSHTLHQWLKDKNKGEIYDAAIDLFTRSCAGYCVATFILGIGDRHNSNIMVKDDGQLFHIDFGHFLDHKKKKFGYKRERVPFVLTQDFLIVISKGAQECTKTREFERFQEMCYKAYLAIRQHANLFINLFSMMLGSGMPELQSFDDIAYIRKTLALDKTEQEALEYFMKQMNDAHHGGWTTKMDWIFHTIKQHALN
Work on `ON=C1CCc2cc(-c3nc(C4CCNCC4)[nH]c3-c3ccncc3)ccc21` yielded an inhibition of 0%.
`O=C1Nc2ccc(-c3cccnc3)cc2C1=Cc1cc(Br)c(O)c(Br)c1` was tested, and the inhibition was 55.5%.
Work on `CCOc1nccc2c1nc(-c1nonc1N)n2CC` yielded an inhibition of 1.35%.
Compound `c1ccc(Cc2nc3ccc(Nc4ncnc5ccccc45)cc3[nH]2)cc1` has an inhibition of 4.64%.
In the case of `O=C(Nc1ccc(Oc2ccc3[nH]c(NC(=O)c4ccco4)nc3c2)cc1)Nc1cc(C(F)(F)F)ccc1F`, the inhibition is reported as 0.01%.
`FC(F)(F)c1ccc(-c2nn3ncccc3c2-c2ccnc(Nc3ccc4c(c3)OCCO4)n2)cc1` was tested, and the inhibition was -2.14%.
`COc1cc2ncnc(Nc3ccc(C)c(O)c3)c2cc1OC` showed an inhibition of 7.27%.
In the case of `c1ccc(Nc2ncc(-c3ccccc3)o2)cc1`, the inhibition is reported as 6.84%.
For `Cc1ccc(NC(=O)CC2CC2)cc1-c1ccc(C(=O)NCC2CC2)cc1`, the inhibition was 3.63%.
`OCc1ccc(-c2nc(-c3ccccn3)c(-c3ccc4c(c3)OCO4)[nH]2)cc1` was tested, and the inhibition was 2.23%.
`Cc1ccc(Nc2ccnc(Nc3cccc(C(N)=O)c3)n2)cc1O` gave an inhibition of 3.39%.
`CN(c1ccc(NC(=O)Nc2ccc(OC(F)(F)F)cc2)cc1)c1ccnc(Nc2cccc(S(N)(=O)=O)c2)n1` showed an inhibition of 5.04%.
Compound `CN(C)C(=O)O[C@@H]1CN[C@@H](C#Cc2cc3ncnc(Nc4ccc(OCc5cccc(F)c5)c(Cl)c4)c3s2)C1` has an inhibition of 29%.
Compound `NS(=O)(=O)c1ccc(Nc2cc(-c3cccc(O)c3)n[nH]2)cc1` has an inhibition of 7.56%.
Work on `Cc1ccc2c(-c3ccnc(Nc4cccc(C(F)(F)F)c4)n3)c(-c3ccccc3)nn2n1` yielded an inhibition of 5.13%.
For `COC(=O)Nc1nc2cc(Oc3ccc(NC(=O)Nc4cccc(Br)c4)cc3)ccc2[nH]1`, the inhibition was 8.57%.
For `N#Cc1c(NC(=O)c2ccccc2F)sc2c1CCCC2`, the inhibition was -1.29%.
With `CN(C)CCCn1c(-c2nonc2N)nc2cnccc21` the inhibition was 5.05%.
Work on `NS(=O)(=O)c1ccc(-c2cc3ccncc3cc2OCc2ccccc2)cc1` yielded an inhibition of 4.7%.
In the case of `NS(=O)(=O)c1cccc(-c2cc3ccncc3cc2OCc2ccccc2)c1`, the inhibition is reported as 6.5%.
In the case of `N#Cc1cccc(Nc2nccc(-c3cnn4ncccc34)n2)c1`, the inhibition is reported as 23.3%.
In the case of `COc1cccc(-n2nc(C)c3c(N/N=C(\C)c4ccncc4)ncnc32)c1`, the inhibition is reported as -0.14%.
Compound `Oc1cccc(-c2nc(-c3ccccc3)[nH]c2-c2ccncc2)c1` has an inhibition of 2.95%.
With `COc1cccc(-n2ncc3c(N/N=C/c4ccc(C)cc4)ncnc32)c1` the inhibition was 7.64%.
`COc1cccc(-n2ncc3c(N/N=C/c4ccc(S(C)(=O)=O)cc4)ncnc32)c1` gave an inhibition of 1.54%.
`NC(=O)c1sc(-n2cnc3ccccc32)cc1OCc1ccccc1Br` was tested, and the inhibition was 4.31%.
Compound `Cc1cc(O)cc(C)c1/C=C/c1cncc(C(=O)N(C)C)c1` has an inhibition of 0.49%.
In the case of `COc1cc(/C=N/Nc2ncnc3c2cnn3C(C)C)ccc1O`, the inhibition is reported as 70.5%.
`NS(=O)(=O)c1ccc(N/N=C2\C(=O)Nc3ccc(Cl)cc32)cc1` was tested, and the inhibition was 2.12%.
`Cc1cc(Cl)cc2c1NC(=O)C2=NNc1ccc(S(N)(=O)=O)cc1` showed an inhibition of 1.85%.
Compound `NC(=O)c1cccc(Nc2nccc(Nc3cccc(F)c3)n2)c1` has an inhibition of 1.22%.
`COc1cc2ncn(-c3cc(OCc4ccccc4S(C)(=O)=O)c(C#N)s3)c2cc1OC` showed an inhibition of 3.95%.
Compound `CCS(=O)(=O)c1ccc(OC)c(Nc2ncc(-c3cccc(OC)c3)o2)c1` has an inhibition of 2%.
Compound `CS(=O)(=O)Nc1cccc(-c2ccc3c(NC(=O)C4CC4)n[nH]c3c2)c1` has an inhibition of -0.59%.
